Results on 100 variants are retold here after a collection of fitness landscapes (doi:10.1016/j.celrep.2020.107928).

Whole data set: some 81,000 sequences, median “one-hybrid fitness for binding parS DNA” near -0.17, cut for the highest 2% near 0.51. For the sample, the highest values were picked, then their nearest neighbours and some sequences at random. Some results are limits rather than exact numbers.

To fix the notation:
B1: Caulobacter ParB omega fusion; a variant is named by its letters at X, in order, B8GW30 (parent)
chain: MESVVVGEPGMSEGRRGLGRGLSALLGEVDAAPAQAPGEQLGGSREAPIEILQRNPDQPRRTFREEDLEDLSNSIREKGVLQPILVRPSPDTAGEYQIVAGERAWRAAQRAGLKTVPIMVRELDDLAVLEIGIIENVQRADLNVLEEALSYKVLMEKFERTQENIAQTIGKSXSHVANXMRLLXLPDEVQSYLVSGELTAXHARAIAAAADPVALAKQIIEGGLSVRETEALARKAPNLSAGKSKGGRPPRVKDTDTQALESDLSSVLGLDVSIDHRGSTGTLTITYATLEQLDDLCNRLTRGI

This experiment covers variants of B1. Nature of the experiment: one-hybrid fitness for binding parS DNA (scaled: cognate 1, non-cognate 0); higher = stronger binding. The following applies: with parS DNA site. In a few lines:
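Selection: bacterial one-hybrid in E. coli USO, HIS3 reporter with the site 19 bp from the promoter, 48 hours at 37°C on M9-minus-histidine plus 0.1 mM IPTG and 5 mM 3-AT. Libraries were Caulobacter ParB with four randomised specificity codons, sequenced on Illumina before and after selection. Fitness is the rescaled log change in variant-to-wild-type read ratio, anchored to the cognate and non-cognate sites.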
As for STTT, the “one-hybrid fitness for binding parS DNA” value was at most 0.2.
Turning to WKGT, the “one-hybrid fitness for binding parS DNA” value is at most 0.2.
With SGKS, the “one-hybrid fitness for binding parS DNA” value is at most 0.2.
Under RITI stands at most 0.2; under RPPG, at most 0.2; under RDPG, at most 0.2.
RAIH: the “one-hybrid fitness for binding parS DNA” value is at most 0.2.
As for RAPG, the figure is 0.569.
Under RAPH stands at most 0.2; under RAPD, at most 0.2; under RAIG, 0.871.
For the variant RAIF, the “one-hybrid fitness for binding parS DNA” value was at most 0.2.
Under RCPG stands 0.81; under NVNI, at most 0.2.
Take DVVY: the “one-hybrid fitness for binding parS DNA” value was at most 0.2.
As for LLTC, the figure is at most 0.2; as for GHGR, at most 0.2.
For HSMG, the “one-hybrid fitness for binding parS DNA” value was at most 0.2.
Under RQEF stands 0.206; under ATMR, at most 0.2.
As to RCAP, the “one-hybrid fitness for binding parS DNA” value was at most 0.2.
Under RCAS stands 1.01.
As to RSAS, the “one-hybrid fitness for binding parS DNA” value was 0.998.
Under RSAP stands at most 0.2.
Regarding RPAS, the “one-hybrid fitness for binding parS DNA” value is at most 0.2.
For the variant RSAD, the “one-hybrid fitness for binding parS DNA” value is at most 0.2.
Take NQVG: the “one-hybrid fitness for binding parS DNA” value is at most 0.2.
As for TRNP, the figure is at most 0.2; as for TIYS, at most 0.2; as for IDLD, at most 0.2.
Regarding SILM, the “one-hybrid fitness for binding parS DNA” value was at most 0.2.
As to LWSP, the “one-hybrid fitness for binding parS DNA” value was at most 0.2.
SLKT: the “one-hybrid fitness for binding parS DNA” value was at most 0.2.
For GRNC, the “one-hybrid fitness for binding parS DNA” value is at most 0.2.
In the case of RCRS, the “one-hybrid fitness for binding parS DNA” value is 0.877.
On to RCYS, for which the “one-hybrid fitness for binding parS DNA” value was 1.
Consider RPYS, for which the “one-hybrid fitness for binding parS DNA” value is at most 0.2.
For RCRD, the “one-hybrid fitness for binding parS DNA” value was at most 0.2.
Turning to RSRD, the “one-hybrid fitness for binding parS DNA” value was at most 0.2.
Under RSRS stands 0.913; under RPRS, at most 0.2; under RSRN, 0.416.
On to RCYP, for which the “one-hybrid fitness for binding parS DNA” value was at most 0.2.
Turning to SCVM, the “one-hybrid fitness for binding parS DNA” value is at most 0.2.
Under FTPD stands at most 0.2.
With ALCC, the “one-hybrid fitness for binding parS DNA” value was at most 0.2.
Consider WPLG, for which the “one-hybrid fitness for binding parS DNA” value was at most 0.2.
In the case of IPVF, the “one-hybrid fitness for binding parS DNA” value was at most 0.2.
In the case of FYHT, the “one-hybrid fitness for binding parS DNA” value is at most 0.2.
As for RIDD, the figure is at most 0.2; as for RIDS, 0.987; as for RIDY, 0.396.
On to RPNY, for which the “one-hybrid fitness for binding parS DNA” value is at most 0.2.
On to RIDH, for which the “one-hybrid fitness for binding parS DNA” value was 0.231.
Turning to RINH, the “one-hybrid fitness for binding parS DNA” value amounted to 0.284.
For the variant RIND, the “one-hybrid fitness for binding parS DNA” value worked out at 0.258.
RINY: the “one-hybrid fitness for binding parS DNA” value was 0.513.
As for RINS, the figure is 0.923; as for TGRK, at most 0.2.
On to MPPM, for which the “one-hybrid fitness for binding parS DNA” value is at most 0.2.
Regarding WDNC, the “one-hybrid fitness for binding parS DNA” value was at most 0.2.
In the case of KSER, the “one-hybrid fitness for binding parS DNA” value is at most 0.2.
Turning to STLE, the “one-hybrid fitness for binding parS DNA” value was at most 0.2.
On to DQQL, for which the “one-hybrid fitness for binding parS DNA” value was at most 0.2.
On to GHWC, for which the “one-hybrid fitness for binding parS DNA” value is at most 0.2.
Turning to KPDR, the “one-hybrid fitness for binding parS DNA” value is at most 0.2.
TRSC: the “one-hybrid fitness for binding parS DNA” value is at most 0.2.
As for NTIS, the figure is at most 0.2; as for RPCA, at most 0.2.
RGCA: the “one-hybrid fitness for binding parS DNA” value was at most 0.2.
On to RWCA, for which the “one-hybrid fitness for binding parS DNA” value is 0.317.
For the variant RKCA, the “one-hybrid fitness for binding parS DNA” value was 0.503.
RSCA: the “one-hybrid fitness for binding parS DNA” value is 0.579.
Take RMCA: the “one-hybrid fitness for binding parS DNA” value turned out to be 0.633.
For RNCA, the “one-hybrid fitness for binding parS DNA” value turned out to be 0.348.
As for RTCA, the figure is 0.572.
Consider RCCA, for which the “one-hybrid fitness for binding parS DNA” value stood at 0.677.
Turning to QSLF, the “one-hybrid fitness for binding parS DNA” value is at most 0.2.
Under QAWS stands at most 0.2; under ATLF, at most 0.2.
In the case of PAPL, the “one-hybrid fitness for binding parS DNA” value was at most 0.2.
Turning to PDPW, the “one-hybrid fitness for binding parS DNA” value was at most 0.2.
Take DFDR: the “one-hybrid fitness for binding parS DNA” value is at most 0.2.
In the case of QQYT, the “one-hybrid fitness for binding parS DNA” value was at most 0.2.
On to KPHF, for which the “one-hybrid fitness for binding parS DNA” value was at most 0.2.
In the case of RHCA, the “one-hybrid fitness for binding parS DNA” value stood at 0.55.
As for DHCA, the “one-hybrid fitness for binding parS DNA” value is at most 0.2.
As for LGTH, the figure is at most 0.2; as for RQTM, 0.331; as for RQTF, 0.211.
Consider RQTS, for which the “one-hybrid fitness for binding parS DNA” value turned out to be 0.984.
For the variant RQTN, the “one-hybrid fitness for binding parS DNA” value amounted to 0.43.
For RQTH, the “one-hybrid fitness for binding parS DNA” value was at most 0.2.
RQTT: the “one-hybrid fitness for binding parS DNA” value turned out to be 0.929.
Regarding RQTQ, the “one-hybrid fitness for binding parS DNA” value is at most 0.2.
For RQTK, the “one-hybrid fitness for binding parS DNA” value is at most 0.2.
As to RQTG, the “one-hybrid fitness for binding parS DNA” value amounted to 1.01.
As to RQTP, the “one-hybrid fitness for binding parS DNA” value is at most 0.2.
Regarding RQTC, the “one-hybrid fitness for binding parS DNA” value amounted to 0.966.
RQTD: the “one-hybrid fitness for binding parS DNA” value turned out to be 0.217.
